This is part of a sample that, as a whole, favours compounds with a hit. Of some 83,000 tested, about 20% had one in any assay.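 Cells were grown in 96-well plates and exposed to the test compound at a single concentration for 48 hours; results are reported as percent growth, with values below 10 considered active.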 Active and inactive are the calls of the source.
system: CCRF-CEM leukemia; test: NCI-60 one-dose screen, 48 h (100 = growth as untreated, 0 = no growth, -100 = all killed); conditions: 10 µM

SMILES | growth
CCOC(=O)c1cc(C(=O)c2cc(OC)c(OC)c(OC)c2)n2ncc3ccccc3c12 | 70.1% (inactive)
Cc1c(Cl)cccc1NC(=O)CCCl | 84.7% (inactive)
Cc1ccc(S(=O)(=O)N(C)CCCCCC(=O)O)cc1 | 110% (inactive)
COc1cc(-c2nn(-c3cccc(NC(=O)NCCNS(=O)(=O)c4ccc(Cl)cc4)c3)cc2-c2ccncc2)ccc1Cl | 9.85% (active)
CC(=O)Oc1cc(OC(C)=O)c2ccccc2c1OC(C)=O | 76.7% (inactive)
COc1cc(-c2nn(-c3cccc(NC(=O)CN4CCOCC4)c3)cc2-c2cccnc2)ccc1Cl | 70.9% (inactive)
Cc1ccc(NCCNCC(C)(C)O)c2c(=O)c3ccc(Cl)cc3sc12 | -14.4% (active)
COC(=O)C1(O)NC(=C(C#N)C#N)C(C#N)=C1C(=O)c1ccc(OC)c(OC)c1 (stereo not given) | 92.1% (inactive)
CCN(CC)CCOc1ccc2c(c1O)C(=O)c1ccccc1C2=O | 77.2% (inactive)
COc1cc(-c2nn(-c3ccc(NC(=O)NCCCNC(=O)c4ccccc4)cc3)cc2-c2ccncc2)ccc1Cl | 14.5% (inactive)
COc1ccc2nc(-c3ccc(Cl)cc3)cc(-c3nnc(SC/C(=N\O)c4ccccc4)n3-c3ccccc3)c2c1 | 59.3% (inactive)
CCOS(=O)(=O)c1c(C(C)C)cc(C(C)C)cc1C(C)C | 121% (inactive)
O=S(=O)(O)c1cccc(Nc2ccc3ccccc3c2)c1 | 95.6% (inactive)
CN(C)CCCSc1ccccc1NC1=C(Cl)C(=O)C(Nc2ccccc2SCCCN(C)C)=C(Cl)C1=O | -15.2% (active)
Brc1ccc2c(c1)-c1ccccc1C1=NCCN12 | -12% (active)
CC(C)CCN(CCC(C)C)CC(=O)Nc1ccc(S(=O)(=O)c2ccc(NC(=O)CN(CCC(C)C)CCC(C)C)cc2)cc1 | 2% (active)
CCNCC(=O)Nc1ccc(C(=O)OCC)cc1 | 96.4% (inactive)
O=C(NCCCNS(=O)(=O)c1ccc(Cl)cc1)Nc1ccc(-n2cc(-c3ccncc3)c(-c3ccc(Cl)c(O)c3)n2)cc1 | 23.5% (inactive)
C1CN(CC2CCC(CN3CCOCC3)O2)CCO1 (stereo not given) | 50.4% (inactive)
CCN(CC)CC(=O)N(CC)c1ccc(C)c(Cl)c1 | 93.8% (inactive)

SMILES | growth
CC(CN(C)C)Oc1ccc(OC(C)CN(C)C)c2c1C(=O)c1ccccc1C2=O (stereo not given) | 28.9% (inactive)
O=C1c2ccccc2C(=O)c2c1ccc(C(Br)Br)c2[N+](=O)[O-] | -43.4% (active)
COc1cc(-c2nn(-c3cccc(NC(=O)CCN4CCN(c5ccccc5)CC4)c3)cc2-c2ccncc2)ccc1Cl | 17.8% (inactive)
O=C(Nc1ccc(F)cc1)c1cc2ccccc2cc1O | 71.6% (inactive)
O=C(Nc1ccc2c(O)cc(S(=O)(=O)O)cc2c1)c1ccc([N+](=O)[O-])cc1 | 88.5% (inactive)
CN(C)CCCOc1cccc(NC2=C(Cl)C(=O)C(Nc3cccc(OCCCN(C)C)c3)=C(Cl)C2=O)c1 | -37.6% (active)
COc1cc(OC)c2c(=O)c(O)c(-c3ccccc3)oc2c1 | 47.8% (inactive)
CC(=O)Nc1ccc(CC[C@H]2CCC/C=C/[C@@H]3C[C@H](O)C[C@H]3[C@H](O)/C=C/C(=O)O2)cc1 | -4.29% (active)
Nc1ncnc2c1ncn2C1(CO)OCC(O)C(O)C1O (stereo not given) | 101% (inactive)
O=C(Nc1cccc2c1CCCC2)c1cc2ccccc2cc1O | 20.9% (inactive)
CN(C)CCCOc1ccccc1NC1=C(Cl)C(=O)C(Nc2ccccc2OCCCN(C)C)=C(Cl)C1=O | -16.5% (active)
O=C(N/N=C/c1ccc([N+](=O)[O-])cc1)c1ccccc1Nc1cccc(C(F)(F)F)c1 | 91.9% (inactive)
NNC(=O)Oc1c(Cl)cc(Cl)cc1[N+](=O)[O-] | 100% (inactive)
Nc1ccc(/C=N/Nc2ccnc3c(O)cccc23)c2cccnc12 | 14.4% (inactive)
O=S(=O)(O)c1ccc(Cl)cc1 | 106% (inactive)
COc1cc(-c2nn(-c3cccc(NC(=O)NCCNC(=O)c4cccc(C(F)(F)F)c4)c3)cc2-c2ccncc2)ccc1Cl | 20.6% (inactive)
CCOC(=O)c1cc(C(=O)c2cc(OC)c(OC)c(OC)c2)n2ccc(-c3cc[n+](CC(=O)c4cc(OC)c(OC)c(OC)c4)cc3)cc12 | -15% (active)
CCOC(=O)c1cc(C(=O)c2cc(OC)c(OC)c(OC)c2)n2nc(C)ccc12 | 17.1% (inactive)
CCOC(=O)c1cc(C(=O)c2ccc(Cl)cc2)n2ccc(-c3cc[n+](CC(=O)c4ccc(OC)cc4)cc3)cc12 | -3.14% (active)
C/C=C/CSC(C)(C)C(=O)NC | 98.5% (inactive)

Source: PubChem BioAssay (NCI)
